Source: PubChem (National Center for Advancing Translational Sciences (NCATS))
TSHR ag: agonists of human thyroid stimulating hormone receptor. HEK293-CNG-TSHR cells (CNG channel as cAMP sensor), membrane potential dye, cAMP. Potency, µM (series often up to 57.1 µM), inactives show at the top dose activation, hits mostly activators. actives 0.48% (n = 73,000). AID 926; active = well fitted activation curve with a large enough effect in the main read-out, with a control signal flat, not every such curve was filed as active; inconclusive = small, poorly fitted or top-dose-only effect, or a change in a side signal; inactive = no such curve, though single readings can be large or run the other way; % of control where 0% means no effect;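 also: the control signal comes from parental cells without the receptor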
Target sequence (P16473 whole entry, looked up): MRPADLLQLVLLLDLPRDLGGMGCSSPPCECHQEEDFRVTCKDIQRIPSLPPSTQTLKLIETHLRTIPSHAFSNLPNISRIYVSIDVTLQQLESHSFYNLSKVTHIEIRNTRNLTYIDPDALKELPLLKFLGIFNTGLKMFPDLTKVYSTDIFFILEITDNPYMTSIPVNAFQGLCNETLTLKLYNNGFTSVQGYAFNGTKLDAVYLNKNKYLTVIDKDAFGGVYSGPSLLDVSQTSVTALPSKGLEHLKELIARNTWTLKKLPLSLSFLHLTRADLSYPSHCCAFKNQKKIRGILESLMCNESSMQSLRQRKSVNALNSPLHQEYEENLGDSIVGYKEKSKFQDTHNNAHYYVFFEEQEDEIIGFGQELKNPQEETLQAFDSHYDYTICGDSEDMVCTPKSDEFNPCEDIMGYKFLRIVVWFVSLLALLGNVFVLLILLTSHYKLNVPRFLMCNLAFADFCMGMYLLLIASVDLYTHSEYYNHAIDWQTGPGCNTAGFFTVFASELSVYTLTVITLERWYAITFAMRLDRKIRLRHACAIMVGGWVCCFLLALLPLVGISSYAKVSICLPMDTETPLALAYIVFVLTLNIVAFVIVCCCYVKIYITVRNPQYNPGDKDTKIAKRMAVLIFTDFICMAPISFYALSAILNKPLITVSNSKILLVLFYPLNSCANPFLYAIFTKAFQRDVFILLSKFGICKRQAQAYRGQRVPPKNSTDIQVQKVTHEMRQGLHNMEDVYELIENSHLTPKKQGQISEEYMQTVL
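HEK 293 cells stably expressing TSHR and a modified CNG channel, with CNG-only parental cells as counterscreen, were preloaded 60 min at room temperature with membrane potential dye containing 100 uM RO 20-1724. Compound exposure was 30 min, and depolarization was read as fluorescence at 590 nm.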
HEK293 cAMP ctrl: raises cAMP in parental HEK293 cells, TSHR agonist counter-screen; Potency, µM (top dose mostly 57.1 µM), for inactives: top-dose activation, hits mostly activators; parental HEK293 CNG cAMP sensor, membrane potential fluorescence; actives 2.5% (n = 73,000); also: % of control where 0% means no effect; nearly all actives have a fitted effect of over 55% in size
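Parental HEK 293 cells stably expressing a cAMP-gated CNG channel were loaded with membrane potential dye containing 100 uM RO 20-1724 for 60 min. Compound added for 30 min; depolarization read as fluorescence intensity at 590 nm.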
PK Bst: alters activity of Bacillus stearothermophilus pyruvate kinase | actives 1.2% (n = 51,000) | purified pyruvate kinase, luminescence ATP production; ribose 5-phosphate activator present at AC10 | AID 361 | Potency, µM; in the data active = potency below about 11 µM; inconclusive = mostly about 12 µM to 25 µM;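 the screen sought inhibitors and activators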;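 also: scaled between full activation by ribose 5 phosphate and full inhibition by luteolin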
Luciferase inh: firefly luciferase inhibition; AID 411; actives 2.2% (n = 72,000); P08659; purified firefly luciferase, luminescence, 8 min; Potency, µM (top dose mostly 57.1 µM), for the others: at the top dose activity change, negative = inhibition, hits mostly inhibitors; also: % is scaled to controls: 0 for no effect and ±100 for the full control effect; nearly all actives have a fitted effect of over 40% in size
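Inhibition of light generation by firefly luciferase from ATP and luciferin was profiled with concentration-response curves per sample, ATP held at 10 uM within the enzyme's linear range. Plates were read by luminescence after an 8-minute ambient incubation.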
* marks the source's active call; other numbers are inactive results; i = inactive; u = inconclusive; x = no result shown; ! = not active in a repeat; [ ] = dose if it differs, or a comment. In the library only some 5.2% were active in any assay of this set; here they are far more common. Unless noted, calls follow the shape of the dose curve; as a rule, active = well fitted curve in the direction sought with a large enough effect; inconclusive = small, poorly fitted or top-dose-only effect, or another doubt; inactive = no such curve, though single readings can be large; an effect the other way counts as inactive or inconclusive. Potency is read from the fitted curve at half-maximal effect.

SMILES	TSHR ag	HEK293 cAMP ctrl	PK Bst	Luciferase inh
COc1ccc(S(=O)(=O)N2CCN(CCO)CC2)cc1-c1nnc2c3ccccc3c(C)nn12	2.1%	7.7%	x	4.9%
COc1ccc(CC(=O)Nc2c3c(nn2-c2cccc(C)c2C)CS(=O)(=O)C3)cc1	4.2%	10.6%	>57	1.5%
Cc1csc2nc(CSc3nncn3-c3ccccc3)c(Br)n12	x	-0.5%	x	3.6%
O=C(CSc1nnnn1Cc1ccccc1)c1ccccc1	u	31.6µM*	>57	-1.4%
COc1ccc2nc3c(cc2c1)c(NC(=O)c1cccs1)nn3CC(C)C	x	-6.5%	i	12.6µM*
Cc1csc2nc(CSc3nc4ccccc4o3)c(Br)n12	u	25.1µM*	u	-24.8%
COc1ccccc1CNC(=O)c1nnc(Cc2ccc(Cl)cc2)o1	25.0%	29.0%	x	-1.7%
COc1ccc(-c2ccc(SCC(=O)N3CCOCC3)nn2)cc1OC	-3.2%	-1.4%	x	u
Cc1ccc(-c2nc(CS(=O)(=O)CC(=O)N3CCc4ccccc4C3)c(C)o2)cc1	u	1.58µM*	x	-0.3%
O=C(O)Cn1c(-c2ccccc2)nc2ccccc21	-0.5%[11.4 µM]	7.4%	>57	-1.1%
COc1ccc(Nc2cc(C)nc(N3CCOCC3)n2)cc1	3.0%	0.3%	1.52*	-3.1%
Cc1ccc(S(=O)(=O)N2CCN(C(=O)C3CCCCC3)CC2)cc1	6.7%	8.1%	>57	1.6%
Cc1cc(C(=O)CSc2nnnn2-c2ccccc2)c(C)n1CC1CCCO1 (stereo unspecified)	u	25.1µM*	>57	-4.7%
CC1CCCC(NC(=O)C2CCN(S(=O)(=O)N3CCOCC3)CC2)C1C (stereo unspecified)	3.2%	2.1%	>57	0.3%
CCC(=O)N[C@@H]1CCc2cccc(OC)c2C1	3.4%	19.2%	x	25.1µM*
CCOC(=O)N1CCN(C(=O)c2ccc3c(=O)n(Cc4ccccc4)c(=S)[nH]c3c2)CC1	u	u	>57	2.7%
COCCn1c(=O)c(C)nc2cnc(Oc3ccc(OC)cc3)nc21	u	31.6µM*	x	0.0%[11.4 µM]
COC(=O)C1=C(C)N(Cc2ccco2)C(=O)C1	2.7%	21.6%	>57	-0.4%
C[C@H]1C[C@@H]2[C@H]3CCC4=CC(=O)C=C[C@@]4(C)[C@@]3(Cl)[C@@H](O)C[C@]2(C)[C@]1(OC(=O)c1ccco1)C(=O)CCl	-10.9%[25.6 µM]	0.8%[25.6 µM]	x	-1.1%[25.5 µM]
CCN1CCCC1Cn1c(-c2ccccc2)nc2c(NC3CCCCC3)nc(C)nc21 (stereo unspecified)	u	20µM*	x	x
c1ccc(CNc2ncnc3c2cnn3-c2ccccc2)cc1	u	u	>57	-5.2%
COc1cccc(Nc2ncc3nc(C)c(=O)n(Cc4cccs4)c3n2)c1	u	3.16µM*	x	0.9%[11.4 µM]
c1ccc(-c2nc(-n3ccnc3)nc(-n3ccnc3)n2)cc1	12.1%	-3.0%	0.942*	4.0%
COc1cccc(Cn2c(=O)c(CCc3ccccc3)nc3cnc(OC)nc32)c1	u	15.8µM*	x	-0.1%[11.4 µM]
Cc1cc(C)n(C(=O)CSc2nc3ccccc3o2)n1	x	x	>11.4	2.3%[25.5 µM]
SMILES	TSHR ag	HEK293 cAMP ctrl	PK Bst	Luciferase inh
Cc1ccc(S(=O)(=O)NC(=O)NN2CCCCCC2)cc1	-6.0%[25.6 µM]	9.8%[25.6 µM]	>25.6	-0.1%[25.5 µM]
COCc1c(C(=O)OCc2nc(N)nc(Nc3ccccc3C)n2)oc2ccccc12	0.5%	10.3%	>57	-27.5%
CC(=O)NC(CC(C)C)C(=O)NC(Cc1ccccc1)C(N)=O (stereo unspecified)	-1.8%	-4.9%	>57	2.9%
COC(=O)[C@@]1(Cc2ccccc2)[C@H]2c3cc(C(=O)N4CCCC4)n(Cc4ccc(OC)c(OC)c4)c3C[C@H]2CN1C(=O)c1ccccc1	u	3.16µM*	x	x
O=C(C1CCC(CNS(=O)(=O)c2cccc3cccnc23)CC1)N1CCCC1 (stereo unspecified)	u	25.1µM*	x	0.5%
COC(=O)[C@@]1(Cc2ccccc2)[C@H]2c3cc(C(=O)N4CCCC4)n(CCN4CNCC4=O)c3C[C@H]2CN1C(=O)c1ccccc1	9.4%	8.2%	x	x
Cc1ccc(-n2nnc3c(=O)n(Cc4cccc(C)c4)cnc32)cc1	x	12.4%	x	-0.7%
CCS(=O)(=O)Nc1c(C(=O)O)[nH]c2ccccc12	-4.6%	-9.4%	x	-6.5%
COC(=O)[C@@]1(Cc2ccccc2)[C@H]2c3cc(C(=O)N(C)C)n(Cc4ccc(O)c(OC)c4)c3C[C@H]2CN1C(=O)c1ccccc1	u	25.1µM*	x	x
Cc1nc2c(C(=O)NCCc3ccccc3)c[nH]n2c(=O)c1Cl	23.1%	21.4%	>57	1.3%
O=C(NC1CC1)c1cccc(Nc2ccc(-c3ccc4c(c3)OCCO4)nn2)c1	8.1%	15.9%	1.46*	2µM*
O=C(c1cc(-c2cccc(O)c2)on1)N1CCCCC1	u	u	x	15.8µM*
O=C(NCc1cccnc1)c1c[nH]c2cc3c(cc2c1=O)OCCO3	20.6%	24.0%	i	12.6µM*
COc1ccccc1NC(=O)Cn1nc(C(F)(F)F)c2c1CCCC2	u	20µM*	>57	-4.5%
COc1ccc2cc3c(N)c(C(=O)N4CCCC4)sc3nc2c1	-15.2%	1.9%	u	u
O=C(Nc1ccc2ccccc2c1)N1CCN(c2ncccc2C(F)(F)F)CC1	2.4%	16.6%	>11.4	0.1%
Cc1cccc(NC(=O)c2cc3ccccc3o2)c1	u	25.1µM*	u	12.6µM*
COc1ccccc1-n1cnnc1SCC(=O)c1cc(C)n(Cc2cccs2)c1C	u	31.6µM*	>57	-13.0%
CCOC(=O)c1cc2c(n(-c3ccccc3)c1=O)CC(C)(C)CC2=O	19.3%	2.4%	>57	5.0%
O=C1c2ccccc2NC(c2ccc3c(c2)OCCO3)N1c1ccc2c(c1)OCCO2 (stereo unspecified)	u	u	x	20µM*
COC(=O)c1ccc(CSc2ncnc3c2sc2nc(N4CCOCC4)c4c(c23)CCCC4)o1	x	x	>25.6	-1.7%[25.5 µM]
CCOC(=O)c1c(C)nc2c3ccccc3ccn12	17.0%	22.7%	6.85*	10µM*
O=c1cnc2cnc(Nc3ccccc3)nc2n1Cc1cccs1	u	12.6µM*	x	1.0%[11.4 µM]
CC1CCN(c2nncc3ccccc23)CC1	10.7%	-0.7%	>57	-0.6%
COCCCn1c(SCC(=O)OC2CCCCC2)nnc1-c1ccco1	15.7%	29.0%	x	25.1µM*
SMILES	TSHR ag	HEK293 cAMP ctrl	PK Bst	Luciferase inh
COC(=O)[C@@]1(Cc2ccc(OC)cc2)[C@H]2c3cc(C(=O)N(C)C)n(Cc4ccc(C(F)(F)F)nc4)c3C[C@H]2CN1C(=O)c1ccccc1	u	6.31µM*	x	x
c1ccc(CCNc2ncnc3c2cnn3-c2ccccc2)cc1	u	u	>57	0.5%
CCN1CCN(C(=O)c2cc3c(=O)n4ccccc4nc3n2Cc2ccccc2)CC1	4.6%	-0.3%	u	7.94µM*
COc1ccc2c(c1OC)C(=O)N1c3ccccc3COC21 (stereo unspecified)	13.4%	25.9%	u	10µM*
O=C1NCCCc2c1oc1ccc(O)cc21	0.3%	4.5%	>11.4	-3.5%
CCCc1nnc(SCC(=O)Nc2ccc(OC)cc2)n1N	2.9%	4.1%	>57	-0.1%
Cc1ccc(OC[C@H](O)[C@H](C)NC(C)C)c2c1CCC2	u	39.8µM*!	x	-2.7%
COc1ccccc1-c1nnc(Nc2nc3c(OC)cccc3s2)o1	9.3%	11.0%	>57	u
